An excerpt weighted towards active compounds, which were near 2.1% of everything screened.
D2 ag-1: human D2 receptor agonism in beta-arrestin assay; P14416; actives 0.084% (n = 360,000); activation, % (no concentration beside the values); AID 624465; DiscoveRx PathHunter D2 beta-arrestin, luminescence, 90 min; 100% = 57 uM dopamine signal; in the data active = activation above about 40%
Target sequence (P14416 whole entry, looked up): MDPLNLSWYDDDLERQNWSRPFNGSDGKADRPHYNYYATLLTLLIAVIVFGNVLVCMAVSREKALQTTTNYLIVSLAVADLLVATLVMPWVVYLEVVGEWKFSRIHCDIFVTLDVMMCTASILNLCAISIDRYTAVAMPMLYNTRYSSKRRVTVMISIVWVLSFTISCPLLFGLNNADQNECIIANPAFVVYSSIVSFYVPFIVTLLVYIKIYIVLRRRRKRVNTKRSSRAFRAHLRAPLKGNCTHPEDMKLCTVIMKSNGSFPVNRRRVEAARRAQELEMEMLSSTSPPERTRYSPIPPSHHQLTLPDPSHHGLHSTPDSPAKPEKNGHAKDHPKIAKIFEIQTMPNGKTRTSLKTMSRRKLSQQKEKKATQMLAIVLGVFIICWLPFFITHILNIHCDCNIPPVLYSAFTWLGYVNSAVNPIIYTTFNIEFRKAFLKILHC
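DiscoveRx PathHunter D2 beta-arrestin cells (2,100/well) attached overnight, then compound-stimulated 90 min at 37 C in HBSS/10 mM HEPES/0.1% Tween-20 buffer; beta-galactosidase complementation read by luminescence after 1 h at ambient temperature. Dopamine 57 uM final (EC100) as control.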
D2 antagonist: antagonists of human D2 dopamine receptor; P14416; actives 2% (n = 340,000); HEK293 TREx D2 cells, calcium flux, dopamine EC80; inhibition, % at 10 µM; in the data active = inhibition above about 30%; inactive = below that, where a call was filed; also: 0% is about no effect
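Compounds are added to dye-loaded, induced HEK293 T-REx cells coupled to calcium release via D2; after a 3 min kinetic read an EC80 dopamine stimulus is given and fluorescence is recorded for 3 more min.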
D2 PAM-1: positive allosteric modulators of human D2 dopamine receptor; P14416; DiscoveRx D2 beta-arrestin cells, luminescence, 90 min; 100% = 57 uM dopamine signal; actives 0.23% (n = 360,000); potentiation, % (no concentration beside the values); in the data active = potentiation above about 50%
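D2 cells co-treated with compound plus 50 nM dopamine (EC20) for 90 min at 37 deg C to detect potentiation. Beta-arrestin recruitment was read as enzyme-fragment luminescence after 1 h at ambient temperature. Full response was set by 57 uM dopamine.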
D2 PAM-2: D2 dopamine receptor (human) potentiation | P14416 | actives 0.34% (n = 340,000) | potentiation, % at 10 µM | HEK293 T-REx D2, calcium flux, EC20 dopamine potentiation | AID 485347;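 active = potentiation over 3 SD above the plate norm, cut at about 30% in these data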; also: 0% is about no effect
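Cells plated with tetracycline inducer and held overnight at 30 C; calcium dye loaded 30–90 min at room temperature; baseline taken, compound added and read 180 s; EC20 dopamine then added and read 180 s.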
D2 ag-2: activates the human D2 dopamine receptor; P14416; HEK293 T-REx D2 cells, calcium flux agonist mode; activation, % at 2 µM; actives 0.53% (n = 340,000); AID 485358;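 active = activation over 3 SD above normal in the single-dose calcium agonist read, cut at about 30% in these data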; also: 0% is about no effect
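Calcium-flux readout, 1 cycle/sec over 180 s following compound pin transfer, in inducible HEK293 Trex D2 cells (force-coupled); dopamine controls included. Positive calcium responses during this window marked compounds as potential agonists.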
LDHA block: inhibitors of human lactate dehydrogenase A. P00338. purified LDHA, NADH/diaphorase-resazurin fluorescence; hits give low values. activity change, % (values are at about 110 or 230 µM). actives 0.15% (n = 480,000); in the data active = activity change below about -30%;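 also: plate controls were DMSO wells for no effect and wells without enzyme for full effect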
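Remaining NADH was detected by diaphorase (0.133 mg/mL) converting 37 µM resazurin to fluorescent resorufin, read at 0 and 20 minutes. The preceding 5-minute room-temperature reaction used 2 nM LDHA, 0.2 mM sodium pyruvate and 0.06 mM NADH at pH 7.4.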
Numbers without * were called inactive; ? = inconclusive; nt = no result given.

SMILES	D2 ag-1	D2 antagonist	D2 PAM-1	D2 PAM-2	D2 ag-2	LDHA block
CCc1ccc(C(=O)NCc2ccco2)cc1	nt	nt	nt	nt	nt	-0.9
Cc1ccc(C)c(NC(=O)CCc2ncc(-c3c(F)cccc3F)o2)c1	nt	nt	nt	nt	nt	-2.8
Cc1ccc(Cl)c(OCC(=O)Nc2ccc3c(c2)OCCO3)c1	-0.5	5.0	-4.8	-0.8	0.2	-3.9
Cc1cc(C)c(S(=O)(=O)c2ccccc2)c(OC(=O)c2c(Cl)cc(Cl)cc2Cl)n1	-3.8	nt	-12.3	nt	nt	-3.1
COc1ccc(/C=C2/CCn3c2nc2cc(Cl)ccc2c3=O)cc1O	nt	nt	nt	nt	nt	-1.3
O=C(OCC(=O)N1CCN(c2ccccc2)CC1)c1cccc([N+](=O)[O-])c1	-4.1	30.3*	-8.6	-16.9	-1.7	2.3
CC(C)(O)C#Cc1ccccc1C(=O)NC(CSCc1ccccc1)C(=O)O (stereo not given)	nt	nt	nt	nt	nt	24.6
CCc1ccc(CN(C)C(=O)c2cc(COc3ccc(-n4cncn4)cc3)on2)cc1	9.1	-19.6	-8.4	1.7	-0.3	-6.7
N/C(Cc1ccc([N+](=O)[O-])cc1)=N\OC(=O)c1cccc(Br)c1	63.5*	-9.8	24.0	-1.0	-2.2	-0.8
Cc1c(OCC(=O)Nc2ccc(F)c(Cl)c2)c(=O)ccn1C	nt	nt	nt	nt	nt	0.7
CC(=O)Nc1ccc2c(c1)nc(CN1CCCC1)n2C	0.1	9.8	-20.8	-0.8	-0.1	1.4
S=c1[nH]nc(Cc2c[nH]c3ccccc23)o1	0.8	41.4*	14.9	1.2	0.8	-11.2
CC1=CS/C(=C(/C#N)C(=O)NCc2ccco2)N1c1ccccc1	-4.7	30.5*	-6.7	-0.5	-0.4	-1.8
O=C(c1cc(COc2ccc(F)cc2F)on1)N1CC[C@@H]2CCCC[C@H]2C1	-4.2	-8.2	63.6*	1.3	-0.6	1.4
C=CCN1C(=O)C(CC(=O)O)SC1=Nc1ccc(N=Nc2ccccc2)cc1 (stereo not given)	-3.3	-7.5	-12.3	39.5*	0.3	-8.3
CCCSc1nnc(Sc2nnnn2-c2ccccc2)s1	-2.1	44.5*	-11.5	2.5	-2.0	-12.9
CCc1nnc(NC(=O)c2ccc(S(=O)(=O)N3CCCC(C)C3)cc2)s1 (stereo not given)	-2.1	0.0	-2.9	34.8*	-0.8	-3.4
COc1ccc(-c2nnc(SCC(=O)NC(C)c3ccc4c(c3)CCCC4)o2)cc1 (stereo not given)	nt	nt	nt	nt	nt	-6.2
COc1ccccc1N1CCN(CCCCCCOc2ccc(F)cc2)CC1	-0.9	81.1*	-29.6	-48.4	6.3	-1.4
Nc1cnccc1C(=O)O	?	42.6*	?	-11.6	3.8	26.6
CCOc1ccc2nc(S(=O)(=O)NC(=O)C3(C)CCN3C(=O)c3cc(C)n(C)n3)sc2c1 (stereo not given)	-1.4	nt	-1.0	nt	nt	-66.6*
COc1ccccc1N1CCN(CCC(=O)Nc2ccc(F)cc2)CC1	-4.7	66.4*	-27.7	-23.1	5.1	-12.4
O=C(CCl)N(Cc1ccsc1)C1CC1	nt	nt	nt	nt	nt	6.2
Cc1cc(C(=O)COC(=O)c2cc(O)c3ccccc3c2O)c(C)n1CC1CCCO1 (stereo not given)	?	7.7	82.7*	-2.7	1.5	24.0
COC(=O)c1cnn(-c2ccc(C)c(C)c2)c1-n1cccc1	-3.4	30.3*	-2.4	12.6	0.0	-2.6
SMILES	D2 ag-1	D2 antagonist	D2 PAM-1	D2 PAM-2	D2 ag-2	LDHA block
CC(=O)Nc1ccc(NC2=C(C(N)=O)S(=O)(=O)c3ccccc32)cc1	nt	nt	nt	nt	nt	-18.2
COc1cc(CSc2c(C(C)C)cnc3c2c(=O)n(C)c(=O)n3C)cc(OC)c1	nt	nt	nt	nt	nt	-4.2
COc1ccc(/C=C/c2ccc3cc(C)ccc3n2)cc1O	nt	nt	nt	nt	nt	3.5
COc1ccc(CCN(C)CC(O)COc2ccc(C(C)=O)cc2OC)cc1OC (stereo not given)	-2.1	36.0*	-8.3	1.5	0.0	-14.1
CCOC(=O)C1=C(COC(=O)CC(C)c2ccccc2)NC(=O)NC1C (stereo not given)	0.3	19.4	18.4	9.8	0.0	1.3
Cc1cccc(NC(=S)NCCc2ccccc2)c1C	-3.1	-5.3	-5.0	14.1	-3.0	-6.8
CC(C)c1ccc(-n2nnnc2SCCCn2c(=O)c3c(ncn3C)n(C)c2=O)cc1	nt	nt	nt	nt	nt	-7.7
Clc1ccccc1-c1nn2c(-c3ccc4ccccc4n3)nnc2s1	nt	nt	nt	nt	nt	0.4
CCC1CCc2sc(C(=O)NC3CC3)cc2C1 (stereo not given)	nt	nt	nt	nt	nt	2.1
Cc1ccc(NC(=O)CSc2nncs2)cc1Cl	-1.8	47.8*	-19.0	-19.5	3.5	1.4
COCCC1=NN(C(=O)c2ccncc2)C(O)(C(F)(F)F)C1 (stereo not given)	nt	nt	nt	nt	nt	2.2
CCc1ccccc1NC(=O)CSc1nccn1C	nt	nt	nt	-17.2	-1.1	-0.4
Cc1cc(C(C)(C)C)ccc1OC(=O)C1=CC=CN2CCS(=O)(=O)N=C12	-4.5	40.2*	1.4	7.4	1.2	-1.0
CN(C)CC/C=C1/c2ccccc2CS(=O)(=O)c2ccccc21	2.9	nt	-2.7	nt	nt	-3.5
CC(OC(=O)Cc1ccc(F)cc1)C(=O)NCc1ccc2c(c1)OCO2 (stereo not given)	-6.9	-4.9	-2.4	6.6	-1.8	-2.2
Cc1cc(-c2ccc(C(C)C)c(S(=O)(=O)Nc3ccccn3)c2)on1	4.5	31.2*	-2.7	-3.5	-0.9	-2.9
CC1CN(C(=O)CCC(=O)NCCCN2CCN(Cc3ccccc3)CC2)c2cc(Cl)ccc2O1 (stereo not given)	-11.6	37.1*	-33.7	-31.8	0.9	-1.1
C=C(C)COc1cc(O)c2c(=O)cc(-c3ccccc3)oc2c1	nt	nt	nt	nt	nt	-4.2
Cc1ccc(-c2noc(CCC(=O)NCc3ccco3)n2)cc1	-0.4	60.3*	-0.9	6.3	-0.4	-7.3
CC1=NN(C(N)=S)C(=O)C1N=Nc1ccccc1Cl (stereo not given)	-6.1	-8.5	-1.4	6.2	0.9	-1.8
CCOc1ccc(Nc2oc(COc3ccc(Cl)cc3)nc2C#N)cc1	nt	nt	nt	nt	nt	0.7
Cc1cccc(NC(=S)N2CCCCC2)c1	-4.6	-1.9	-2.5	18.9	0.7	0.2
O=C(CN1C(=O)c2cccnc2Oc2ccc(Cl)cc21)NC1CCCC1	4.5	1.8	-27.9	0.5	-1.6	-7.1
Cc1cccc2sc(NC(=O)C3CC3)nc12	0.8	-22.9	-4.4	9.6	0.4	-2.2
C[n+]1c(/C=C/c2ccc3c(c2)OCO3)ccc2ccccc21	1.5	6.0	-1.0	nt	0.9	-32.6*
Cc1ccc2[nH]c3c(=O)n(CC(=O)NCCCN4CCN(c5ccc(F)cc5)CC4)ncc3c2c1	-2.8	62.6*	-30.1	-6.3	-0.1	-7.7
C=CCN1C(c2ccc(Br)cc2)=CS/C1=C(\C#N)c1nnc(N2CCOCC2)n1-c1ccccc1	0.9	nt	-9.5	nt	nt	2.6

Source: PubChem (National Center for Advancing Translational Sciences (NCATS))
